Results as given in PubChem BioAssay AID1850 (Southern Research Specialized Biocontainment Screening …, 2009).
Hit rate of the full screen: of about 310,000 compounds, about 1,000 (0.32%) were called active. Only a sample is shown. Results with a measured potency or affinity are listed apart. A number with no mark means an inactive call. How the calls were made is not given here.

Experiment: Inhibition of PhoP regulon, Salmonella typhi GFP reporter cells, confirmation, 4 h (AID 1850);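 further: 0% = induced wells with vehicle and 100% = uninduced wells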
Conditions: Salmonella Typhi PhoP-promoter GFP reporter, fluorescence, at 50 µM, stronger effect = higher value

First: CN1CCC2(CC1)N=C(c1ccc(F)cc1)C(=S)N2C(=O)c1ccccc1
Second: CN1CCC2(CC1)N=C(c1ccc(F)cc1)C(=S)N2C(=O)c1ccc(C(C)(C)C)cc1
The inhibition of the first is lower: -2.67% for the first, 17.9% for the second.

Going from `O=C(O)c1ccc(S(=O)(=O)Nc2ccc3c(c2)OCCO3)cc1` to `O=C(NCc1ccc2c(c1)OCO2)c1cccc([N+](=O)[O-])c1`, the inhibition rises from -5.88% to -1.83%.

Going from `CCCC(=O)Nc1ccc(C(=O)NNC(=O)COc2ccc(Br)c(C)c2)cc1` to `Cc1ccc(NC(=O)NNC(=O)c2ccccc2)cc1`, the inhibition rises from -2.62% to 1.31%.

Going from `O=c1[nH]cc(-c2ccccc2)c(=O)[nH]1` to `O=c1[nH]cc(O)c(=O)[nH]1`, the inhibition rises from 2.03% to 6.55%.

First: COC(=O)CN1C2=NCCCN2c2ccccc21
Second: CCCNC(=O)c1cc(-c2ccccc2)c(N2CCCCC2)s1
The inhibition of the first is lower: 6.91% for the first, 9.44% for the second.

First: Cc1sc2ccccc2[n+]1CC(=O)c1ccccc1
Second: O=C(C[n+]1cc(Br)cc2ccccc21)c1ccccc1
The inhibition of the first is lower: -4.52% for the first, 22% for the second.

Going from `Cc1sc2cc3c(c(C(=O)c4ccccc4)[n+]2c1C)-c1cccc2cccc-3c12` to `Cc1ccc(NC(=O)c2ccccc2)cc1`, the inhibition rises from -9.84% to -5.33%.

First: O=C(OCc1ccc(COC(=O)c2cccnc2Cl)cc1)c1cccnc1Cl
Second: O=C(O)c1cccnc1Sc1ccccc1Cl
The inhibition of the first is lower: -8.94% for the first, -7.16% for the second.

Going from `CCOc1ccc(OCC(=O)N2CCOCC2)cc1` to `O=C(OCC(=O)N1CCOCC1)c1ccccc1O`, the inhibition rises from -0.13% to 5.57%.

Going from `CCn1cc(C(=O)NCCC(=O)OC)c(=O)c2cc3c(cc21)OCO3` to `CCOC(=O)c1cn(CC)c2cc3c(cc2c1=O)OCO3`, the inhibition rises from 2.1% to 2.61%.

First: CCn1ccc(=O)c2cc3c(cc21)OCO3
Second: CCn1nc(C(=O)N2CCN(Cc3ccc4c(c3)OCO4)CC2)c2ccccc2c1=O
The inhibition of the first is higher: -2.2% for the first, -11.3% for the second.

First: O=C(Nc1ccccc1C(F)(F)F)N1CCN(c2ccccn2)CC1
Second: Oc1ccccc1Nc1ccccn1
The inhibition of the first is higher: 5.82% for the first, -1.96% for the second.

Compared with `O=C(C1CC(c2ccccc2O)=NO1)N1CCc2ccccc2C1` (stereo unspecified), `O=C(NCc1ccc(Cl)cc1)N1CCc2ccccc2C1` is higher in inhibition: -3.18% for the first, 2.15% for the second.

First: O=C(C[n+]1cccc(CNC(=O)c2ccc(OC(F)F)cc2)c1)Nc1ccc(F)cc1
Second: O=C(C[n+]1cccc(CNC(=O)c2ccc(OC(F)F)cc2)c1)Nc1cccc(C(F)(F)F)c1
The inhibition of the first is lower: -3.3% for the first, 1.69% for the second.

Going from `O=C(COC(=O)C1=COCCO1)Nc1ccc(F)cc1` to `COCCNC(=O)C1CC(c2ccc(F)cc2)=NO1` (stereo unspecified), the inhibition falls from 2.51% to -13.4%.

First: Cc1ccc(SCC(=O)Nc2ccc3c(c2)C(=O)NC3=O)cc1
Second: Cc1ccc(S(=O)(=O)NCCC(=O)Nc2ccncc2)cc1C
The inhibition of the first is lower: 5.23% for the first, 9.54% for the second.

Going from `Oc1ccccc1CNCC12CC3CC(CC(C3)C1)C2` to `Oc1ccc(C23CC4CC(CC(C4)C2)C3)cc1O`, the inhibition falls from 6.43% to 0.69%.

Compared with `C=CCNC(=O)c1cccc(OC2CCN(CC(C)(C)C)CC2)c1`, `Cc1ccc(S(=O)(=O)N2CCC(C(=O)O)CC2)cc1` is higher in inhibition: -1.47% for the first, -0.71% for the second.

Going from `O=C(Nc1cccc(S(=O)(=O)N2CCCC2)c1)c1ccncc1` to `CCc1nnc(NC(=O)c2cccc(S(=O)(=O)N3CCc4ccccc43)c2)s1`, the inhibition rises from -14.8% to -12.3%.

First: Nc1c(Cl)ncnc1N/N=C/c1ccncc1
Second: Nc1c(Cl)ncnc1N/N=C/c1ccc2ccccc2n1
The inhibition of the first is lower: 5.13% for the first, 8.37% for the second.

Going from `O=C(C[n+]1cc(Br)cc2ccccc21)c1ccc(Br)cc1` to `COc1ccc(-n2c(-c3ccc(Br)cc3)c[n+]3c2CCc2ccccc2-3)cc1`, the inhibition rises from 5.62% to 13.6%.

Compared with `CCCNC(=O)CSc1nnc(-c2ccc(F)cc2)o1`, `CCCCc1ccc(NC(=O)CSc2nc(=O)n(CCN(C)C)c3c2CCC3)cc1` is higher in inhibition: -7.43% for the first, 11.9% for the second.

Going from `CC1CN(CC(O)COc2ccc(C#N)cc2)CCN1CC(O)COc1ccc(C#N)cc1` (stereo unspecified) to `COc1ccc(OCC(O)CNCc2ccco2)cc1` (stereo unspecified), the inhibition falls from 9.68% to 0.683%.

First: O=C(Cc1cccs1)Nc1cccc([N+](=O)[O-])c1
Second: O=C(Nc1cccc([N+](=O)[O-])c1)Nc1cccc([N+](=O)[O-])c1
The inhibition of the first is lower: 0.05% for the first, 1.71% for the second.

First: CN(C)S(=O)(=O)c1cccc(-c2csc(=Nc3ccccc3)n2CCCN2CCOCC2)c1
Second: O=C(NCCN1CCOCC1)c1ccc2c(c1)N(Cc1c(F)cccc1Cl)C(=O)c1ccccc1S2
The inhibition of the first is higher: 4.21% for the first, -4.77% for the second.

Compared with `Cc1ccc(C(=O)c2no[n+]([O-])c2C(=O)c2ccc(C)cc2)cc1`, `COc1ccc(C(=O)c2no[n+]([O-])c2C(=O)c2ccc(OC)cc2)cc1` is higher in inhibition: 19.9% for the first, 21.3% for the second.

Going from `Oc1c(Br)cccc1/C=N/c1ncn[nH]1` to `Oc1c(Cl)cc(Cl)cc1/C=N/c1ncn[nH]1`, the inhibition rises from -5.35% to 3.2%.

First: O=[N+]([O-])C(=C1Nc2ccccc2N1)C(Cl)=C(Cl)Cl
Second: O=[N+]([O-])C(=C1Nc2ccccc2N1)/C(Cl)=C(/Cl)Br
The inhibition of the first is higher: -0.56% for the first, -3.57% for the second.

Compared with `Cc1ccc(S(=O)(=O)N2CCCC2C(=O)NCc2ccccc2F)cc1` (stereo unspecified), `Cc1cccc(NC(=O)c2cc(S(=O)(=O)N(C)c3ccc(F)cc3)ccc2Cl)n1` is higher in inhibition: -7.81% for the first, 8.42% for the second.

Going from `CCN(CC)CCCn1c2c(c(SCC(=O)Nc3ccc4c(c3)OCCO4)nc1=O)CCC2` to `CCCC(CCC)C(=O)Nc1ccc2c(c1)N(C(=O)CN1CCN(C)CC1)c1ccccc1CC2`, the inhibition falls from 11.9% to 5.91%.

Going from `Cc1ccsc1CN(C)C(=O)CCc1nnc(COc2ccccc2)o1` to `Cn1c(=O)cc(OCCCC(=O)NCc2cccnc2)c2ccccc21`, the inhibition rises from -5.48% to 0.57%.

Going from `Cc1ccc(OCC(=O)N/N=C\c2c(C)n(C)c3ccccc23)c([N+](=O)[O-])c1` to `Cc1[nH]n(-c2ccccc2)c(=O)c1/C=N/NC(=O)COc1ccccc1[N+](=O)[O-]`, the inhibition falls from -4.6% to -5.18%.

First: COCCNC(=O)c1onc(CS(=O)(=O)c2cc(C)cc(C)c2)c1C(=O)NCCOC
Second: COc1ccc(-c2nc(CS(=O)(=O)CC(=O)Nc3cccc(C(C)=O)c3)c(C)o2)cc1
The inhibition of the first is higher: 5.4% for the first, -8.19% for the second.

Going from `COc1ccc(/C=C2/C(=O)N(c3nc4ccccc4s3)N=C2CSc2ccc(Cl)cc2)cc1` to `COC(=O)C1=C(C)N(Cc2ccccc2)C(=NCc2ccc(OC)cc2)N[C@H]1c1cccc(F)c1`, the inhibition rises from 3.84% to 10.3%.

First: CC(C)N1CCc2c(sc(NC(=O)c3ccc([N+](=O)[O-])o3)c2C(N)=O)C1
Second: NC(=O)c1c(NC(=O)c2ccc([N+](=O)[O-])o2)sc2c1CCCC2
The inhibition of the first is higher: -4.77% for the first, -5.17% for the second.

First: COc1ccccc1N1C(=O)c2cccnc2C1=O
Second: CC1Cc2ccccc2N1Cc1nc2scc(-c3cccs3)c2c(=O)[nH]1 (stereo unspecified)
The inhibition of the first is lower: -1.48% for the first, 0.2% for the second.

Going from `CCc1ccc(/C=C/C(=O)c2cc(Br)ccc(=O)c2O)cc1` to `Cc1cccc(/C=C/C(=O)c2cc(Br)ccc(=O)c2O)c1`, the inhibition rises from -13.9% to 4.56%.

First: CCOC(=O)C1(CC)CC(CSc2nc3ccccc3[nH]2)OC1=O (stereo unspecified)
Second: CCn1nc(C(=O)OCC(=O)N(CC(C)C)c2c(N)n(Cc3ccccc3)c(=O)[nH]c2=O)c2ccccc2c1=O
The inhibition of the first is higher: 5.22% for the first, -10.1% for the second.

Compared with `c1ccc(CN2CCN(Cc3c[nH]c4ccccc34)CC2)cc1`, `Clc1ccccc1N1CCN(Cc2c[nH]c3ccccc23)CC1` is lower in inhibition: 1.99% for the first, -13.8% for the second.

Going from `Nc1ccc(Sc2ccc([N+](=O)[O-])cc2)cc1` to `Nc1ccccc1SC(C[N+](=O)[O-])c1ccccc1` (stereo unspecified), the inhibition rises from -7.65% to 15.4%.

First: COc1cc(/C=N/NC(=O)c2ccncc2)ccc1Oc1ccc([N+](=O)[O-])cn1
Second: COC(=O)/C(=C\C(=O)c1ccccc1)Nc1ccc(OC)cc1
The inhibition of the first is higher: 4.23% for the first, -7.68% for the second.

Going from `OC(CN1CCCCC1)Cn1c2ccccc2c2ccccc21` (stereo unspecified) to `O=c1c2ccccc2n(CC(O)CN2CCCCC2)c2ccccc12` (stereo unspecified), the inhibition rises from -5.86% to -2.95%.

Going from `OC(CNCc1ccco1)Cn1c2ccccc2c2ccccc21` (stereo unspecified) to `COC(=O)C1=C(C)N(Cc2ccccc2)C(=NCc2ccccc2)N[C@H]1c1cccc(F)c1`, the inhibition falls from 1.11% to -0.78%.

Going from `CC1(C)CC(OC(=O)c2ccco2)CC(C)(C)N1O` to `CC1CC(C)CN(C(=O)COC(=O)c2ccc[nH]c2=O)C1` (stereo unspecified), the inhibition rises from -11.8% to -8.36%.

Compared with `Cc1csc(NC(=O)CSc2nnc3c4ccccc4nc(C(C)(C)C)n23)n1`, `CC(=O)c1ccc(O)c(CSc2nncn2C)c1` is higher in inhibition: -6.02% for the first, -0.79% for the second.

Compared with `CN(C)/C=C/c1onc(-c2c(F)cccc2Cl)c1C#N`, `COc1ccc2c(c1)CC/C(=C\c1ccc(C)o1)C2=O` is lower in inhibition: -0.05% for the first, -3.7% for the second.

Going from `Brc1ccc(-c2cn3c(n2)CCc2ccc4cccnc4c2-3)cc1` to `c1ccc(Nc2ccccn2)nc1`, the inhibition falls from 1.82% to -2.23%.

Compared with `CCOCCCn1c(=S)[nH]c2cc(C(=O)NCCc3ccc(OC)c(OC)c3)ccc2c1=O`, `C/C(=C\C(=O)c1ccccc1)Nc1ccc(O)cc1` is lower in inhibition: 3.11% for the first, -9.8% for the second.
